Sampled rows, rich in hits. Any-hit rate of the full collection: about 2%.
FBPA coupling cs: counter-screen for Giardia aldolase inhibitors: coupling enzyme system; activity change, negative = inhibition, % at 58.2 µM, hits read low; coupling enzyme system counterscreen, AmpLite Red fluorescence; 0.67% of 290,000 active; in the data active means activity change below about -30%
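First, compound is pin-transferred into glyceraldehyde-3-phosphate coupling-enzyme reagent at 57.5 uM final and held 10 min at RT. Next, substrate, coupling system and AmpLite Red are added. After 20 min RT, fluorescence (525/598 nm) is read.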
TR SRC2 fluor cs: alters Texas Red total fluorescence, flagging assay interference. TRb/SRC2 Texas Red total fluorescence interference. Potency, µM (titrated, usually from 106 µM). 0.29% of 280,000 active. AID 1479; active means well fitted curve in either direction with a large enough effect; inconclusive means small, poorly fitted or top-dose-only effect
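Flags fluorescent or light-absorbing compounds by total fluorescence, S + 2P, at 555 nm excitation and 632 nm emission. Mixture: 20 nM Texas Red SRC2 peptide, 0.6 uM human TRb LBD, 1 uM T3, 5% DMSO; compound exposure 5 h at ambient temperature.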
JMJD2E inh: inhibitors of human JMJD2E histone demethylase; JMJD2E catalytic domain, FDH-coupled NADH fluorescence (FDH is formaldehyde dehydrogenase); Potency, µM (titrated, usually from 57.1 µM), most hits filed as inhibitors; 1.6% of 230,000 active; active means well fitted inhibition curve with a large enough effect, not every such curve was filed as active; inconclusive means small, poorly fitted or top-dose-only effect, or another doubt; inactive means no such curve, though single readings can be large or run the other way; further: nearly all actives have a fitted effect of over 50% in size
Target sequence (B2RXH2 1-337 limits assumed): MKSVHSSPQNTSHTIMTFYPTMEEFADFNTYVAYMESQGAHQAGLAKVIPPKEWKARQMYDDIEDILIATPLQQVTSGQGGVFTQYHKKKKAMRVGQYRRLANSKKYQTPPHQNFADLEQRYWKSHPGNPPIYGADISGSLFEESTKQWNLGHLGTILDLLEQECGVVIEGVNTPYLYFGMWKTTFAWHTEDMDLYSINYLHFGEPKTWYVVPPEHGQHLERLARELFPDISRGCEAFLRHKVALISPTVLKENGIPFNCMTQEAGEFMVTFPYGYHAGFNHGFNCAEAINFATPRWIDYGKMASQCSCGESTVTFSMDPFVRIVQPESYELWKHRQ
HTT cytoprotect: Huntington cell model cytoprotection by ATP luminescence; PC12 HTT-Q103 induced, cytoprotection, ATP luminescence, 40 h; Potency, µM (titrated, usually from 56.4 µM), actives largely listed as activators; 0.14% of 230,000 active; AID 1471; further: nearly all actives have a fitted effect of over 45% in size
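Rat PC12, Q103 Htt exon1-GFP fusion, ecdysone promoter; tebufenozide inducer 100 nM final; compound titration; qHTS, 1500 cells/well; ATPlite luminescent read.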
TRb SRC2 PPI: disrupts binding of human TR beta to SRC2 | TRbeta-SRC2 peptide binding, fluorescence polarization; receptor liganded with 1 µM T3 | P10828 | Potency, µM (series often up to 106 µM), hits mostly inhibitors | 0.065% of 280,000 active | AID 1469; further: nearly all actives have a fitted effect of over 50% in size
Target sequence (P10828 whole entry, looked up): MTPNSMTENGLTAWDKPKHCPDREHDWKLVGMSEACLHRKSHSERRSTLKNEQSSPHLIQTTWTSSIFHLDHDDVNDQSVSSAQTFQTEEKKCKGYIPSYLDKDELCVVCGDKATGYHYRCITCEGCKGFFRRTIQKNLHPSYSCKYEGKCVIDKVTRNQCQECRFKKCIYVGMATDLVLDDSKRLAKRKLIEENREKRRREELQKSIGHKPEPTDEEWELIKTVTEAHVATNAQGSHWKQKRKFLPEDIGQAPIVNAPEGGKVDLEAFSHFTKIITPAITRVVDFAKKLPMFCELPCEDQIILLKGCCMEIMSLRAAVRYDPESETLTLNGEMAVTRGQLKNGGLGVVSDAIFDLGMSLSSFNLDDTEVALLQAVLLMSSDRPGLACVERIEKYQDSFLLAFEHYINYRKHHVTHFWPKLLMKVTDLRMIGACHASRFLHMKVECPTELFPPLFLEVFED
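Each compound concentration gave % activity, normalized to unbound and bound Texas Red SRC2 controls, from polarization read after 5 hr ambient incubation with T3-loaded human TRb LBD.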
HttQ103 aggreg: reduces HttQ103-GFP aggregates in PC12 cells; PC12 HttQ103-GFP aggregates, Acumen cytometry, 40 h; Potency, µM (highest dose often 46.1 µM), hits mostly inhibitors; 1.1% of 220,000 active; AID 1688; further: nearly all actives have a fitted effect of over 60% in size
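Quantitative HTS on tebufenozide-induced (100 nM) PC12 cells stably expressing polyQ103 Huntingtin exon 1–GFP. Reduction of bright GFP aggregates, detected by laser scanning cytometry after lysis, identified actives across the titration.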
A number is an active result; i = inactive; ? = inconclusive; nt = not tested or not shown; ! = repeats disagree; [ ] = remark or other dose. Unless noted, the call rests on the fitted dose curve; in most records, active means well fitted curve in the direction sought with a large enough effect; inconclusive means small, poorly fitted or top-dose-only effect, or another doubt; inactive means no such curve, though single readings can be large; an effect the other way counts as inactive or inconclusive.

SMILES | FBPA coupling cs | TR SRC2 fluor cs | JMJD2E inh | HTT cytoprotect | TRb SRC2 PPI | HttQ103 aggreg
O=C1NC(=O)C(=C/C=C/c2coc3ccc(Br)cc3c2=O)C(=O)N1 | i | 25µM[fluorescent] | i | i[10 µM] | ? | i[9.22 µM]
Nc1nc(N)nc(Cl)n1 | nt | i | nt | nt | i | nt
CCOCn1c(-c2ccc(Cl)cc2)c(C#N)c(Br)c1C(F)(F)F | nt | i | nt | nt | i | nt
CC1C(=O)OC2C1CC[C@@]1(C)C=CC(=O)[C@@]3(C)O[C@@]213 (stereo partly drawn) | i | i | i | 35µM | i | nt
Cc1ccc(N2C(=O)NC(=O)/C(=C/c3cnn(-c4ccc(C)cc4)c3)C2=O)cc1 | i | i | i | nt | i | i
CCC(C)NC(=O)c1c(N)n(Cc2ccc3c(c2)OCO3)c2nc3ccccc3nc12 (stereo not drawn) | -37 | i | ? | i[0.074 µM] | i | ?
C#CCC1=C(C)[C@H](OC(=O)[C@H]2[C@H](C=C(C)C)C2(C)C)CC1=O | nt | i | nt | nt | i | nt
CSc1ncc(/C=C2/C(=O)NC(=O)N(c3ccc(C)cc3)C2=O)cn1 | i | i | ? | i | i | i
CN1COCN(Cc2cnc(Cl)s2)/C1=N\[N+](=O)[O-] | nt | i | nt | nt | i | nt
O=c1cc(-c2ccc(O)c(O)c2)oc2cc(O)cc(O)c12 | i | ? | 13µM | ? | i | i[9.22 µM]
CCCCCOc1ccc(C)cc1CN(CCCl)CCCl | i | i | i | i[10 µM] | 32µM | i[9.22 µM]
COP(=O)(OC)Oc1ccc([N+](=O)[O-])cc1 | nt | i | nt | nt | i | nt
O=C(COc1ccccc1)N1CCN(Cc2c[nH]c3ccccc23)CC1 | i | i | i | i | i | 16µM
CC1CC(C)C(=O)[C@H](C(O)CC2CC(=O)NC(=O)C2)C1 (stereo partly drawn) | i | i | i | nt | i | nt
O=C(CSC1c2ccccc2-c2ccccc21)N/N=C/c1ccccc1O | i | i | 25µM | i | i | i[1.84 µM]
CCN1CCN(c2ncnc3ccc(Br)cc23)CC1 | i | i | i | i[0.074 µM] | i | 7.1µM
O=C1NC(=O)N(c2ccccc2)C(=O)/C1=C\c1ccc([N+](=O)[O-])s1 | i | i | ? | i[10 µM] | i | i[9.22 µM]
COC(=O)c1ccccc1S(=O)(=O)NC(=O)N(C)c1nc(C)nc(OC)n1 | nt | i | nt | nt | i | nt
OC(Cn1cncn1)(c1ccc(F)cc1)c1ccccc1F (stereo not drawn) | nt | i | nt | nt | i | nt
Cc1cccc(N2C(=O)NC(=O)/C(=C\c3cc(C)n(-c4sc5c(c4C#N)CCCC5)c3C)C2=O)c1C | i | i | i | i[10 µM] | i | 5µM
C1=C(c2c[nH]c3ccccc23)CCNC1 | i | i | 25µM | i | i | i
Nc1c(C(=O)Nc2ccc(F)c(Cl)c2)sc2nc3c(cc12)N1CCC3CC1 | nt | i | nt | nt | i | nt
Cc1ccccc1C(O)(Cc1ccccc1)C1CN2CCC1CC2 (stereo not drawn) | i | i | i | 3.2µM | i | i[9.22 µM]
CN(C)c1nc(=O)n(C2CCCCC2)c(=O)n1C | nt | i | nt | nt | i | nt
COc1cc2c(c(OC)c1OC)-c1ccc(O)c(=O)cc1[C@@H](NC(C)=O)CC2 | i | i | 11µM | ? | i | nt
SMILES | FBPA coupling cs | TR SRC2 fluor cs | JMJD2E inh | HTT cytoprotect | TRb SRC2 PPI | HttQ103 aggreg
CCC[CH2][Sn]([CH2]CCC)([CH2]CCC)[O][Sn]([CH2]CCC)([CH2]CCC)[CH2]CCC | nt | i | nt | nt | i | nt
c1ccc(C2CC2)c(OCC2=NCCN2)c1 | i | 45µM![fluorescent] | i | i | ? | i
COc1cc(C=C(C#N)C#N)cc(O)c1O | nt | i | 11µM | i[1.9 µM] | i | nt
CNCCc1c[nH]c2ccc(O)cc12 | i | i | 22µM | i[1.9 µM] | i | nt
O=c1[nH]c(=S)n(C2CC2)c(O)c1/C=N/Nc1ccccc1 | i | i | ? | i[10 µM] | i | i
COc1ccc(CN2CCN(C(=O)COc3ccccc3)CC2)c(OC)c1 | nt | i | nt | nt | i | nt
O=C(NC1(C(F)(F)F)Oc2ccc(Cl)cc2O1)N1CCC2(CC1)OCCO2 (stereo not drawn) | i | i | 16µM | i | i | i
O=C(Nc1ccc(Cl)cc1)Nc1ccc(Cl)c(Cl)c1 | nt | i | nt | i | i | 11µM
C/C(=N\C(N)=O)N(C)Cc1ccc(Cl)nc1 | nt | i | nt | nt | i | nt
COc1ccc(OCC(=O)N2CCN(Cc3cccc(OC)c3OC)CC2)cc1 | nt | i | nt | nt | i | nt
CN(C)C1C(=O)C(C(N)=O)=C(O)[C@@]2(O)C(=O)C3=C(O)c4c(O)cccc4[C@@](C)(O)C3[C@H](O)C12 (stereo partly drawn) | i | ? | 2µM | i[1.9 µM] | i | nt
CCCCn1c(O)c(C=NC2CC3CCC2(C)C3(C)C)c(=O)[nH]c1=O (stereo not drawn) | i | i | i | i[10 µM] | i | 13µM
O=C1C2CC=CCC2C(=O)N1SC(Cl)(Cl)Cl (stereo not drawn) | nt | i | nt | i | i | 14µM
CC(C)=CC1[C@H](C(=O)OCc2cccc(Oc3ccccc3)c2)C1(C)C (stereo partly drawn) | nt | i | nt | nt | i | nt
CCCCC(CC)C(=O)Cl (stereo not drawn) | nt | i | nt | nt | i | nt
O=C(O)c1c(Cl)ccc2cc(Cl)cnc12 | nt | i | nt | nt | i | nt
C=C(C)CN(CC)c1c([N+](=O)[O-])cc(C(F)(F)F)cc1[N+](=O)[O-] | nt | i | nt | nt | i | nt
C=CCNC(=S)/N=C/c1c(O)[nH]c(=O)[nH]c1=O | i | i | 2.5µM | i | i | i
CNC(=O)/C=C(\C)OP(=O)(OC)OC | nt | i | nt | nt | i | nt
CCCCC(O)(Cn1cncn1)c1ccc(Cl)cc1Cl (stereo not drawn) | nt | i | nt | nt | i | nt
N#CC(C#N)=Cc1ccc(O)c(O)c1 | i | i | 7.9µM | i | i | i
Cc1c(N=Nc2c(O)n(Cc3ccccc3)c(=O)[nH]c2=O)c(=O)n(-c2ccccc2)n1C | i | i | 7.1µM | i[0.074 µM] | i | i
COCCNC(=O)c1c(NC(=O)c2ccco2)n(Cc2ccccc2)c2nc3ccccc3nc12 | -33 | i | ? | i | i | i
CCCSP(=O)(OCC)Oc1ccc(Br)cc1Cl (stereo not drawn) | nt | i | nt | nt | i | nt
Cc1ccc(C(O)(c2ccc(C)c(C)c2)C2CN3CCC2CC3)cc1C (stereo not drawn) | i | nt | nt | nt | nt | nt
SMILES | FBPA coupling cs | TR SRC2 fluor cs | JMJD2E inh | HTT cytoprotect | TRb SRC2 PPI | HttQ103 aggreg
CCOC(=O)Nc1cccc(OC(=O)Nc2ccccc2)c1 | nt | i | nt | nt | i | nt
CN(C)[C@@H]1C(=O)C(C(N)=O)=C(O)[C@]2(O)C(=O)C3=C(O)c4c(O)cccc4[C@@](C)(O)[C@H]3[C@H](O)[C@@H]12 | i | i | 11µM | i | i | nt
Cc1cc(/C=C2/C(=O)NC(=O)N(Cc3ccco3)C2=O)c(C)n1-c1ccccc1O | i | i | 32µM | i[10 µM] | i | i[9.22 µM]
CCN1CCN(Cc2ccc(C)cc2)CC1 | i | i | i | i | i | i
CC[C@@H](CO)NC(=O)[C@H]1C=C2c3cccc4c3c(cn4C)C[C@H]2N(C)C1 | -42 | i | ? | ? | i | nt
O=c1c(O)c(-c2ccc(O)c(O)c2)oc2cc(O)cc(O)c12 | i | ? | 14µM | ? | i | i
CC1(C)[C@H](C=C(Cl)Cl)[C@H]1C(=O)O[C@H](C#N)c1ccc(F)c(Oc2ccccc2)c1 | nt | i | nt | nt | i | nt
CN(C)C(=S)SSC(=S)N(C)C | -45! | i | 25µM | i | i | 1µM!
